The results in this text go back to PubChem BioAssay (Tox21).

Values without a mark were called inactive. Results filed as inconclusive are left out. The source made the active and inactive calls. Calls come from the whole dose curve; as a rule, active = well fitted curve in the direction sought with a large enough effect in the repeat runs; inconclusive = weak or mixed curves; inactive = no such curve, though single readings can be large; an effect the other way counts as inactive or inconclusive.

Assay [1] can be described thus: qHTS RealTime-Glo MT Cell Viability Assay in HEK293 cells - 40 hour (AID 1224874). Note: nearly all actives have a fitted effect of over 50% in size. Note: potency is the fitted concentration of half-maximal effect. The settings on record: RealTime-Glo luminescence; max response: active compounds read low. A digest of the protocol:
(§1)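 Kinetic, non-lysing viability readout. Seed HEK293 (600/well) with reagent, incubate 5 h at 37 C/5% CO2, pin 23 nL compound in DMSO, incubate at 37 C, read luminescence at 0, 8, 16, 24, 32, 40 h.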

Assay [2] is described as follows: A CellTox Green Cytotoxicity Assay to monitor cytotoxicity in HEK293 cells - 24 hour (AID 1224875). For activity change: series mostly up to about 77 µM. Note: nearly all actives have a fitted effect of over 45% in size. Note: potency is the fitted concentration of half-maximal effect. A digest of the protocol:
(§2)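 Real-time, in one plate: 600 HEK293 cells/well with dead-cell DNA dye, pinned compound after 5 h, 37 C incubation over 40 h; viable cells give no appreciable fluorescence.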

Assay [3] can be described thus: A CellTox Green Cytotoxicity Assay to monitor cytotoxicity in HepG2 cells - 16 hour (AID 1224876). Note: nearly all actives have a fitted effect of over 45% in size. Note: potency is the fitted concentration of half-maximal effect. A digest of the protocol: (§3)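 Cytotoxicity was tracked as dead-cell DNA fluorescence in HepG2 cells treated with test compounds at 37 C; each time-point value comes from one kinetic series spanning 0, 8, 16, 24, 32 and 40 h.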
A short description of assay [4]: qHTS RealTime-Glo MT Cell Viability Assay in HepG2 cells - 32 hour (AID 1224877). Note: nearly all actives have a fitted effect of over 55% in size. Note: potency is the fitted concentration of half-maximal effect. A digest of the protocol:
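Tox21 10K library screened in qHTS format on HepG2 cells carrying RealTime-Glo reagents. Compounds were added after a 5 h preincubation, and the luminescent signal from continuous culture was measured repeatedly during 40 h treatment.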
Background: Quantitative high-throughput screening tests each substance at several concentrations.

Assay [5] is described as follows: A CellTox Green Cytotoxicity Assay to monitor cytotoxicity in HepG2 cells - 24 hour (AID 1224878). Note: nearly all actives have a fitted effect of over 45% in size. Note: potency is the fitted concentration of half-maximal effect. A digest of the protocol: as §3
Assay [6] is described as follows: A CellTox Green Cytotoxicity Assay to monitor cytotoxicity in HepG2 cells - 40 hour (AID 1224879). Note: nearly all actives have a fitted effect of over 40% in size. Note: potency is the fitted concentration of half-maximal effect. A digest of the protocol: as §3
A short description of assay [7]: qHTS RealTime-Glo MT Cell Viability Assay in HEK293 cells - 0 hour (AID 1224880). For activity change, negative = cytotoxicity: top concentration of the series differs between compounds. Note: nearly all actives have a fitted effect of over 45% in size. Note: potency is the fitted concentration of half-maximal effect. A digest of the protocol:
as §1

The nature of assay [8]: A CellTox Green Cytotoxicity Assay to monitor cytotoxicity in HepG2 cells - 0 hour (AID 1224882). Note: nearly all actives have a fitted effect of over 35% in size. A digest of the protocol: as §3
A short description of assay [9]: A CellTox Green Cytotoxicity Assay to monitor cytotoxicity in HepG2 cells - 32 hour (AID 1224883). Note: nearly all actives have a fitted effect of over 50% in size. Note: potency is the fitted concentration of half-maximal effect. A digest of the protocol: as §3
Assay [10] is described as follows: A CellTox Green Cytotoxicity Assay to monitor cytotoxicity in HEK293 cells - 32 hour (AID 1224881). Note: nearly all actives have a fitted effect of over 40% in size. Note: potency is the fitted concentration of half-maximal effect. A digest of the protocol: as §2
% is set by controls: 0 for no effect and ±100 for the full control effect.

Regarding `O=C(O)C[C@H](O)C[C@H](O)/C=C/c1c(C2CC2)nc2ccccc2c1-c1ccc(F)cc1`, in assay [1], the max response is -20.4%. In assay [2], the activity change is 1.41% [at 15.8 µM, active compounds read high]. For the same molecule, the cytotoxicity increase in [3] was 7.91% [at 15.8 µM]. The activity change, negative = cytotoxic in assay [4] is -27.7% [at 15.8 µM]. Besides, the Potency in assay [5], in assay [6] and in [9] was 2.61 µM (active) throughout. In assay [7], the activity change, negative = cytotoxicity was 8.78% [at 15.8 µM]. For the same molecule, the cytotoxicity in assay [8] is 0.628% [at 15.8 µM].
As to `C=Cc1ccncc1`, in assay [1], the max response was -1.15%. In addition, the Potency entry in [2], in assay [3], in assay [4], in assay [5], in assay [6] and in assay [7] was “inactive” in each case. Moreover, the Potency entry in [8] and in assay [9] was “inactive” in each case.
Consider `CCc1cccc(C)c1N(C(=O)C(=O)O)C(C)COC` (stereo not given), for which, in assay [1], the max response was 10.9%. The Potency entry in assay [2], in assay [3], in assay [4], in assay [5], in [6] and in assay [7] was “inactive” throughout. Also, the Potency result in assay [10] and in assay [9] was “inactive” each time.
Turning to `CCn1c2ccccc2c2ccccc21`, the max response in [1] is -15.2%. Moreover, the Potency result in assay [2], in [3], in [4], in assay [5], in assay [6] and in [7] was “inactive” in each case. Also, the Potency result in [10], in assay [8] and in assay [9] was “inactive” in each case.
Consider `C=CC(C)(C)O`, for which the max response in assay [1] is 6.97%. The Potency result in assay [2], in [3], in assay [4], in [5], in assay [6] and in [7] was “inactive” each time. Moreover, the Potency result in assay [10] and in [9] was “inactive” throughout.
In the case of `CN1CC[C@H](c2c(O)cc(O)c3c(=O)cc(-c4ccccc4Cl)oc23)[C@H](O)C1`, the Potency in assay [1] is 0.19 µM (active); in [5] it was 0.268 µM (active); in assay [6] it was 0.239 µM (active); in assay [9] it was 0.213 µM (active). Further, the Potency result in assay [2], in assay [3], in assay [4], in assay [7] and in [8] was “inactive” in each case.
In the case of `Cc1ccc(S(=O)(=O)C(I)I)cc1`, the Potency is 8.71 µM (active) in assay [1]; 34.7 µM (active) in [2]; 54.9 µM (active) in [3]; 11 µM (active) in assay [4]; 24.5 µM (active) in [6]; 0.616 µM (active) in assay [7]. The figures for the Potency in [10] and in [9] were 24.5 µM (active) and 43.6 µM (active), respectively. For the same molecule, the Potency entry in assay [8] is “inactive”.
Regarding `Oc1ccc(C2(c3ccc(O)c(C4CCCCC4)c3)CCCCC2)cc1C1CCCCC1`, the Potency is 24.5 µM (active) in assay [1]; 34.7 µM (active) in assay [3]; 34.7 µM (active) in assay [4]; 34.7 µM (active) in assay [5]; 24.5 µM (active) in assay [6]; 49 µM (active) in assay [7]. Also, the Potency in assay [9] was 34.7 µM (active). The Potency entry in assay [2] and in assay [10] was “inactive” throughout.
On to `Cc1ccc(N=Nc2c(O)ccc3ccccc23)c(C)c1`, for which the max response in assay [1] is -8.3%. Moreover, the Potency result in assay [2], in assay [3], in assay [4], in assay [5], in [6] and in assay [10] was “inactive” throughout. Besides, the Potency result in assay [8] and in assay [9] was “inactive” throughout.
In the case of `CC(C)C(=O)C(C)C`, the max response in [1] was 8.37%. Further, the Potency entry in assay [2], in assay [3], in [4], in assay [5], in assay [6] and in assay [7] was “inactive” each time. Besides, the Potency entry in assay [8] and in assay [9] was “inactive” each time.
As for `CN[C@H]1CC[C@@H](c2ccc(Cl)c(Cl)c2)c2ccc(S(N)(=O)=O)cc21`, the Potency is 19.5 µM (active) in assay [1]; 21.9 µM (active) in assay [2]; 43.6 µM (active) in assay [3]; 19.5 µM (active) in assay [4]; 13.8 µM (active) in [5]; 13.8 µM (active) in assay [6]. Besides, the Potency in assay [10] was 24.5 µM (active); in [9] it was 13.8 µM (active). In [8], the Potency entry is “inactive”.
As for `CCSCC`, the max response in assay [1] was 8.26%. The Potency result in assay [2], in [3], in [4], in [5], in assay [6] and in assay [7] was “inactive” throughout. For the same molecule, the Potency entry in assay [8] and in [9] was “inactive” in each case.
Turning to `CN1CCN(CCCN2c3ccccc3Sc3ccc(C(F)(F)F)cc32)CC1`, the Potency in assay [1] is 23.9 µM (active); in assay [2], 23.9 µM (active); in assay [3], 23.9 µM (active); in [4], 23.9 µM (active); in assay [5], 21.3 µM (active); in [6], 23.9 µM (active). For the same molecule, the Potency is 23.9 µM (active) in assay [10] and 21.3 µM (active) in assay [9]. Besides, the Potency result in assay [8] is “inactive”.
Regarding `CC(=O)CC(N)=O`, the max response in assay [1] is 14.8%. Further, the Potency result in assay [2], in [3], in assay [4], in [6], in assay [7] and in assay [10] was “inactive” throughout. For the same molecule, the Potency entry in assay [8] and in [9] was “inactive” each time.
Regarding `C=CC(=O)OCCOC1C2CCC1C1CC=CC12` (stereo not given), the max response in assay [1] is 6.38%. In addition, in [2], the activity change is 0.179% [at 15.8 µM, active compounds read high]. The cytotoxicity increase in assay [3] was -1.04% [at 15.8 µM]; in assay [6] it was -11.6% [at 15.8 µM]; in [10], -0.486% [at 15.8 µM]; in assay [9], -7.81% [at 15.8 µM]. In [4], the activity change, negative = cytotoxic is 3.75% [at 15.8 µM]. The cytotoxicity in assay [5] was -5.89% [at 15.8 µM]. In assay [7], the activity change, negative = cytotoxicity was 4.39% [at 15.8 µM].
Regarding `Cc1cccc2c1ccc1ccccc12`, in assay [1], the max response is -16.2%. Moreover, the Potency entry in assay [2], in assay [3], in [4], in [5], in assay [6] and in assay [7] was “inactive” each time. The Potency entry in assay [8] and in assay [9] was “inactive” throughout.
`O=C1OC(=O)c2cc(-c3ccc4c(c3)C(=O)OC4=O)ccc21`: in assay [1], the max response is 0.595%. The Potency result in [2], in [3], in [4], in assay [5], in assay [6] and in [7] was “inactive” throughout. In addition, the Potency result in assay [8] and in [9] was “inactive” throughout.
As for `C=CC(=O)O[C@H]1C[C@@H]2CC[C@@]1(C)C2(C)C`, in assay [1], the max response was 3.56%. Also, the Potency result in assay [2], in assay [3], in assay [4], in [5], in assay [6] and in assay [7] was “inactive” each time. In addition, the Potency entry in [8] and in [9] was “inactive” each time.
Regarding `[Cl][Eu]([Cl])[Cl]`, the max response in [1] was -1.1%. In addition, the Potency entry in assay [2], in assay [3], in [4], in [6], in assay [7] and in [10] was “inactive” in each case. For the same molecule, the Potency result in assay [8] and in assay [9] was “inactive” throughout.
In the case of `Clc1ccc2c(Cl)ccnc2c1`, in [1], the max response was -6.98%. Further, the Potency result in assay [2], in assay [3], in [4], in assay [5], in assay [6] and in assay [7] was “inactive” each time. The Potency entry in assay [8] and in [9] was “inactive” throughout.
For `CN1CCN(c2ccccc2/C=C2\SCCN(c3ccc(Cl)c(Cl)c3)C2=O)CC1`, the Potency in assay [1] was 12.3 µM (active); in assay [2] it was 49 µM (active); in [3], 49 µM (active); in assay [4], 21.9 µM (active); in [5] it was 24.5 µM (active); in [6], 19.5 µM (active). The Potency in [9] was 21.9 µM (active). Besides, the Potency entry in [7] and in [8] was “inactive” throughout.
